Test results as given in PubChem BioAssay AID1159580 (chemical genetic matrix, 2015).
About 2,000 (36%) of roughly 5,500 compounds were called active. Another 18% or so got no clear call; they are omitted. Cut-off read from the data, not from the text of the source: active = normalized growth mostly below about 0.91 (no sharp cut-off); inconclusive = no clear call, values can overlap the other calls; inactive = mostly above about 0.92. Some of the results follow.

Assay: chemical genetic growth profiling, strain panel (AID 1159580);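 note: tested at 20 µM; growth read once vehicle control cultures reached saturation at 30 °C; 1 = growth at the plate median or of vehicle wells; lower values mean less growth of the strain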
Conditions: growth OD

Measured: normalized growth

c1ccc2c(c1)CCCC2C1=NCCN1 (stereo not given)
inactive: S. cerevisiae deletion strains, locus YKL009W, strain mrt4, active compounds read low 0.995 | S. cerevisiae deletion strains, locus YKL068W, active compounds read low 1 | S. cerevisiae deletion strains, locus YKL085W, strain MDH1 (second series), active compounds read low 1.01 | S. cerevisiae deletion strains, locus YKL085W, strain MDH1, active compounds read low 1.01 | S. cerevisiae deletion strains, locus YKL160W, strain elf1, active compounds read low 1.03 | S. cerevisiae deletion strains, locus YKL190W, strain CNB1, active compounds read low 1.01 | S. cerevisiae deletion strains, locus YKR001C, strain vps1, active compounds read low 0.986 | S. cerevisiae deletion strains, locus YKR026C, strain gcn3, active compounds read low 1.02 | S. cerevisiae deletion strains, locus YKR091W, strain srl3, active compounds read low 1.03 | S. cerevisiae deletion strains, locus YLL001W, strain dnm1, active compounds read low 1.03 | S. cerevisiae deletion strains, locus YLL026W, active compounds read low 1.03 | S. cerevisiae deletion strains, locus YLL041C, strain sdh2, active compounds read low 1.04 | S. cerevisiae deletion strains, locus YLR027C, strain aat2, active compounds read low 1.02 | S. cerevisiae deletion strains, locus YLR039C, strain RIC1, active compounds read low 1.03 | S. cerevisiae deletion strains, locus YLR058C, strain SHM2, active compounds read low 1.01 | S. cerevisiae deletion strains, locus YLR102C, strain apc9, active compounds read low 1 | S. cerevisiae deletion strains, locus YLR113W, strain HOG1, active compounds read low 0.982 | S. cerevisiae deletion strains, locus YLR221C, strain rsa3, active compounds read low 1.04 | S. cerevisiae deletion strains, locus YLR258W, strain gsy2, active compounds read low 1.02 | S. cerevisiae deletion strains, locus YLR262C, strain YPT6 (second series), active compounds read low 1.04 | S. cerevisiae deletion strains, locus YLR262C, strain YPT6, active compounds read low 1.04 | S. cerevisiae deletion strains, locus YLR268W, strain sec22, active compounds read low 1.03 | S. cerevisiae deletion strains, locus YLR320W, strain mms22, active compounds read low 1.03 | S. cerevisiae deletion strains, locus YLR330W, strain CHS5, active compounds read low 1.01 | S. cerevisiae deletion strains, locus YLR342W, strain FKS1 (second series), active compounds read low 1.03 | S. cerevisiae deletion strains, locus YLR342W, strain FKS1, active compounds read low 1.02 | S. cerevisiae deletion strains, locus YLR357W, strain rsc2, active compounds read low 1.04 | S. cerevisiae deletion strains, locus YLR370C, strain arc18, active compounds read low 1.02 | S. cerevisiae deletion strains, locus YLR371W, strain rom2, active compounds read low 1.01 | S. cerevisiae deletion strains, locus YLR384C, strain iki3, active compounds read low 1.03 | S. cerevisiae deletion strains, locus YLR418C, strain cdc73, active compounds read low 0.98 | S. cerevisiae deletion strains, locus YML016C, strain PPZ1, active compounds read low 1.01 | S. cerevisiae deletion strains, locus YML032C, strain rad52, active compounds read low 1 | S. cerevisiae deletion strains, locus YML120C, strain ndi1, active compounds read low 1.01 | S. cerevisiae deletion strains, locus YML124C, strain tub3, active compounds read low 0.986 | S. cerevisiae deletion strains, locus YMR058W, strain fet3, active compounds read low 1.02 | S. cerevisiae deletion strains, locus YMR078C, strain ctf18, active compounds read low 0.997 | S. cerevisiae deletion strains, locus YMR125W, strain sto1, active compounds read low 1.03 | S. cerevisiae deletion strains, locus YMR129W, active compounds read low 1.02 | S. cerevisiae deletion strains, locus YMR205C, strain PFK2, active compounds read low 1.05 | S. cerevisiae deletion strains, locus YMR223W, strain ubp8, active compounds read low 0.985 | S. cerevisiae deletion strains, locus YMR231W, strain pep5, active compounds read low 1.02 | S. cerevisiae deletion strains, locus YMR263W, strain SAP30, active compounds read low 1.01 | S. cerevisiae deletion strains, locus YMR307W, strain GAS1, active compounds read low 1 | S. cerevisiae deletion strains, locus YNL067W, strain RPL9B, active compounds read low 1 | S. cerevisiae deletion strains, locus YNL071W, strain lat1, active compounds read low 1.03 | S. cerevisiae deletion strains, locus YNL128W, strain TEP1, active compounds read low 1.02 | S. cerevisiae deletion strains, locus YNL153C, strain GIM3, active compounds read low 1.06 | S. cerevisiae deletion strains, locus YNL175C, strain NOP13, active compounds read low 0.995 | S. cerevisiae deletion strains, locus YNL183C, strain NPR1, active compounds read low 0.953 | S. cerevisiae deletion strains, locus YNL197C, strain WHI3, active compounds read low 1 | S. cerevisiae deletion strains, locus YNL209W, strain ssb2, active compounds read low 1.02 | S. cerevisiae deletion strains, locus YNL224C, strain SQS1, active compounds read low 1 | S. cerevisiae deletion strains, locus YNL233W, strain BNI4, active compounds read low 1.01 | S. cerevisiae deletion strains, locus YNL248C, strain rpa49, active compounds read low 1.02 | S. cerevisiae deletion strains, locus YNL250W, strain rad50, active compounds read low 0.998 | S. cerevisiae deletion strains, locus YNL271C, strain bni1, active compounds read low 0.998 | S. cerevisiae deletion strains, locus YNL298W, strain CLA4, active compounds read low 1.02 | S. cerevisiae deletion strains, locus YNL307C, strain MCK1, active compounds read low 0.995 | S. cerevisiae deletion strains, locus YNL322C, strain KRE1 (second series), active compounds read low 1.03 | S. cerevisiae deletion strains, locus YNL322C, strain KRE1, active compounds read low 1.01 | S. cerevisiae deletion strains, locus YNR049C, strain mso1, active compounds read low 1.02 | S. cerevisiae deletion strains, locus YNR052C, strain pop2, active compounds read low 1.01 | S. cerevisiae deletion strains, locus YOL006C, strain TOP1, active compounds read low 0.988 | S. cerevisiae deletion strains, locus YOL012C, strain htz1 0.923 | S. cerevisiae deletion strains, locus YOL147C, strain pex11, active compounds read low 0.989 | S. cerevisiae deletion strains, locus YOR001W, strain rrp6, active compounds read low 1.02 | S. cerevisiae deletion strains, locus YOR061W, strain CKA2, active compounds read low 1.01 | S. cerevisiae deletion strains, locus YOR069W, strain VPS5, active compounds read low 1.01 | S. cerevisiae deletion strains, locus YOR070C, strain gyp1, active compounds read low 1.02 | S. cerevisiae deletion strains, locus YOR080W, strain dia2, active compounds read low 1.04 | S. cerevisiae deletion strains, locus YOR083W, strain WHI5 (second series), active compounds read low 1.02 | S. cerevisiae deletion strains, locus YOR083W, strain WHI5, active compounds read low 1.03 | S. cerevisiae deletion strains, locus YOR106W, strain vam3, active compounds read low 1.03 | S. cerevisiae deletion strains, locus YOR136W, strain idh2, active compounds read low 0.994 | S. cerevisiae deletion strains, locus YOR144C, strain elg1, active compounds read low 0.993 | S. cerevisiae deletion strains, locus YOR184W, strain ser1, active compounds read low 0.99 | S. cerevisiae deletion strains, locus YOR231W, strain MKK1, active compounds read low 0.978 | S. cerevisiae deletion strains, locus YOR265W, strain rbl2, active compounds read low 1.02 | S. cerevisiae deletion strains, locus YOR270C, strain vph1, active compounds read low 1.07 | S. cerevisiae deletion strains, locus YOR290C, strain snf2, active compounds read low 1.04 | S. cerevisiae deletion strains, locus YOR316C, strain cot1, active compounds read low 1 | S. cerevisiae deletion strains, locus YPL051W, strain arl3, active compounds read low 1.03 | S. cerevisiae deletion strains, locus YPL055C, strain LGE1, active compounds read low 0.995 | S. cerevisiae deletion strains, locus YPL078C, strain atp4, active compounds read low 1.01 | S. cerevisiae deletion strains, locus YPL106C, strain sse1, active compounds read low 1.06 | S. cerevisiae deletion strains, locus YPL240C, strain hsp82, active compounds read low 1.01 | S. cerevisiae deletion strains, locus YPL241C, strain CIN2, active compounds read low 1.01 | S. cerevisiae deletion strains, locus YPL256C, strain CLN2, active compounds read low 0.959 | S. cerevisiae deletion strains, locus YPR119W, strain clb2, active compounds read low 1.01 | S. cerevisiae deletion strains, locus YPR141C, strain kar3, active compounds read low 0.981 | S. cerevisiae deletion strains, locus YPR163C, strain tif3, active compounds read low 1 | S. cerevisiae deletion strains, locus YPR167C, strain met16, active compounds read low 1 | S. cerevisiae deletion strains, strain wtn01, active compounds read low 0.996 | S. cerevisiae strains, strain wild type, active compounds read low 1.02
